For test [1], the target named is T1, Tyrosine-protein phosphatase non-receptor type substrate 1 (Homo sapiens) + Leukocyte surface antigen CD47 (Homo sapiens) (UniProt P78324+Q08722). Nature of the test: CD47-SIRPalpha protein protein interaction - HTRF assay qHTS validation (AID 1347058; active = well fitted curve in the direction sought with a large enough effect in the signal ratio, not every such curve was filed as active; the % refers to the signal ratio; also: series mostly up to about 38 µM). In short, it runs like this:
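Soluble extracellular domains (6His-CD47, Avi-tag-biotinylated SIRPalpha) in PBS pH 7.4 with 0.05% IGEPAL CA-630. Compounds were preincubated 30 min at RT with CD47 and anti-His-Eu, then SIRPalpha and SAV-XL665 were added. TR-FRET 665/615 ratio.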

For test [2], the target named is T1, Tyrosine-protein phosphatase non-receptor type substrate 1 (Homo sapiens) + Leukocyte surface antigen CD47 (Homo sapiens). Nature of the test: CD47-SIRPalpha protein protein interaction - Alpha assay qHTS validation (AID 1347059).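 Also: bead proximity luminescence from CD47 binding SIRPalpha after compound preincubation with SIRPalpha.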 In a few lines:
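SIRPalpha-biotin 25 nM + cpd, 30 min RT, dark; add CD47-His 12.5 nM, 30 min; add Ni-NTA/SAV beads 10 ug/mL, 30 min; AlphaScreen. Buffer PBS pH 7.4 + 0.05% IGEPAL CA-630. Non-biotinylated SIRPalpha as control inhibitor.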
For orientation: qHTS replaces the single test concentration by a dilution series.

Test [3] concerns the target Parathyroid hormone/parathyroid hormone-related peptide receptor (Homo sapiens) (UniProt Q03431). Nature of the test: qHTS for PTHR1 Agonists: Optimization Screen against the NCGC LOPAC library (AID 1347079).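 Also: GloSensor cAMP luminescence in HEK-293 GP2 cells expressing human PTHR1 with IBMX.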 In short, it runs like this: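 Signal increase flags agonism. GP2 cells, derived from HEK-293, express human PTHR1 and a GloSensor cAMP construct.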
Test [4] is described as follows: qHTS of pediatric cancer cell lines to identify multiple opportunities for drug repurposing: Primary screen for DAOY cells (AID 1347090). Also: series mostly up to about 46 µM; nearly all actives have a fitted effect of over 55% in size. In a few lines: (§1)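 Viability measured as metabolically active cells via CellTiter-Glo luminescence following 48 hours of compound exposure, 11-point dilutions in confirmatory testing. 500-1,000 cells/well plated 5 hours before dosing; controls were DMSO and 2.3 µM bortezomib.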

Test [5] in a line: qHTS of pediatric cancer cell lines to identify multiple opportunities for drug repurposing: Primary screen for SJ-GBM2 cells (AID 1347091). Also: potency is read from the fitted curve at half-maximal effect. In short, it runs like this: as §1
Test [6] can be described thus: qHTS of pediatric cancer cell lines to identify multiple opportunities for drug repurposing: Primary screen for A673 cells (AID 1347092). Also: nearly all actives have a fitted effect of over 45% in size. In short, it runs like this: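 A673 cells (500-1,000 cells/well in growth media) were pre-incubated 5 h at 37 degrees C, then exposed to compounds for 48 h. Viability was read as CellTiter-Glo luminescence; concentration-response curves came directly from the primary screen.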

Test [7] in a line: qHTS of pediatric cancer cell lines to identify multiple opportunities for drug repurposing: Primary screen for SK-N-MC cells (AID 1347093). Also: series mostly up to about 46 µM. In a few lines: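 Metabolically active cells were quantified by ATP-dependent luminescence (CellTiter-Glo, 15 min at room temperature) following 48 h treatment. Cells had been plated at 500-1,000 per well and settled for 5 h beforehand.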

A short description of test [8]: qHTS of pediatric cancer cell lines to identify multiple opportunities for drug repurposing: Primary screen for BT-37 cells (AID 1347094). Also: series mostly up to about 57 µM. In a few lines:
(§2)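 Quantitative HTS format: each compound titrated (MIPE 11 points from 0.78 nM, NPC 8 points from 0.59 nM) onto cells plated 5 hours earlier. After 48 h at 37 degrees C, CellTiter-Glo luminescence was recorded.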

Test [9] can be described thus: qHTS of pediatric cancer cell lines to identify multiple opportunities for drug repurposing: Primary screen for NB-EBc1 cells (AID 1347095). In short, it runs like this: as §2
Test [10] in a line: qHTS of pediatric cancer cell lines to identify multiple opportunities for drug repurposing: Primary screen for TC32 cells (AID 1347089). Also: nearly all actives have a fitted effect of over 60% in size. In a few lines: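 Luminescent CellTiter-Glo read-out of metabolically active TC32 cells after 48 h compound exposure. Primary: MIPE 11-point, 0.78 nM–46 µM; NPC 8-point, 0.59 nM–46 µM. Confirmatory: 11-point dilutions.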

Values without a mark were called inactive. Inconclusive results are not listed. Activity calls are given as the source filed them. Unless noted, calls follow the shape of the dose curve; as a rule, active = well fitted curve in the direction sought with a large enough effect; inconclusive = small, poorly fitted or top-dose-only effect, or another doubt; inactive = no such curve, though single readings can be large; an effect the other way counts as inactive or inconclusive.

T1 sequence (P78324 whole entry, looked up, the tested form may be a part): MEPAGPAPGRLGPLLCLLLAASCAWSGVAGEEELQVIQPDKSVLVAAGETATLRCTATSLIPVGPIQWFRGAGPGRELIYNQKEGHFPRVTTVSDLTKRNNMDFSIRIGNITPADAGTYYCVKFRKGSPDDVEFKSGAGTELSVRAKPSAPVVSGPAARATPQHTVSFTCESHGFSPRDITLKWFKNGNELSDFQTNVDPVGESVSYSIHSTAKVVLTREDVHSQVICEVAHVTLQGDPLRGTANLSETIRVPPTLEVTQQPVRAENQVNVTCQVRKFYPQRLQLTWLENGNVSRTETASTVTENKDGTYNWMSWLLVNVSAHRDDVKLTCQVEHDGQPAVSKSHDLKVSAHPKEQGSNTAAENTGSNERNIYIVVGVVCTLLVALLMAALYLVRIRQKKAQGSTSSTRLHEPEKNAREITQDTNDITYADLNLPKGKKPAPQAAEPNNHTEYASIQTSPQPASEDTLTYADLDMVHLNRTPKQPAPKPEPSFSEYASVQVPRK
T1 sequence (Q08722 whole entry, looked up, the tested form may be a part): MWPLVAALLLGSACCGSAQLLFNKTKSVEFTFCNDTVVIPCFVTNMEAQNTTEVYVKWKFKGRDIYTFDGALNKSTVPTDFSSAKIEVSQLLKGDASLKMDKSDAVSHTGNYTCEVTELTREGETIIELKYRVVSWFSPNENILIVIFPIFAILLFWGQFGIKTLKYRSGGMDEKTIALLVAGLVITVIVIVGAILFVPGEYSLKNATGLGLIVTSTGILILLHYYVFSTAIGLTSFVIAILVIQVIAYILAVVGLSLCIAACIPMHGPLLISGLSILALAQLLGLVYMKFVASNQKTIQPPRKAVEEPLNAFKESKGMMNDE
Sequence of Parathyroid hormone/parathyroid hormone-related peptide receptor (Homo sapiens) (Q03431 whole entry, looked up): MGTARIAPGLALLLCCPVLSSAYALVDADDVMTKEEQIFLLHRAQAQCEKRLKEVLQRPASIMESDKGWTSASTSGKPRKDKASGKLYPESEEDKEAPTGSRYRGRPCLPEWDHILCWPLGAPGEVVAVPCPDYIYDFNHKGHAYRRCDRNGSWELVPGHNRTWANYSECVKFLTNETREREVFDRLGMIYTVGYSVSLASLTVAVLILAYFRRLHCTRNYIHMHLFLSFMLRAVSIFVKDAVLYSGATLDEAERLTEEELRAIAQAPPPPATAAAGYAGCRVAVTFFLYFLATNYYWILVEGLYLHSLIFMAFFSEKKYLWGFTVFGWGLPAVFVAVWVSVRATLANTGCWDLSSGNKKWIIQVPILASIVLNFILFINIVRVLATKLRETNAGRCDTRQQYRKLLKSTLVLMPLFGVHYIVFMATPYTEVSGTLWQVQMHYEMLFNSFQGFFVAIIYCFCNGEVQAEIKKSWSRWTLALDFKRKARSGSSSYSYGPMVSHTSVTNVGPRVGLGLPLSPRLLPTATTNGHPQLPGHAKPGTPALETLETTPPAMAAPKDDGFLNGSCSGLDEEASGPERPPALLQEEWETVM

Regarding `CN(C(=O)CCCOc1ccc2[nH]c(=O)ccc2c1)C1CCCCC1`, the outcome in [1] and in test [3] was inactive. For the same compound, the Potency entry in test [2], in test [4], in test [5], in test [6], in [7] and in [8] was “inactive” each time. Also, the Potency entry in [9] was “inactive”.
`CCCCNc1c(C(=O)OCC)c(C)nc2c1cnn2CC`: the result in test [1] and in test [3] was inactive. The Potency result in test [2], in [10], in test [4], in test [5], in [8] and in test [9] was “inactive” in each case.
As to `Cc1nc2sccn2c(=O)c1CCN1CCC(=C(c2ccc(F)cc2)c2ccc(F)cc2)CC1`, the outcome in [1] and in [3] was inactive. The Potency result in [2], in test [10], in test [4] and in [8] was “inactive” each time.
For `CCCCCN(CCCCC)C(=O)C(CCC(=O)O)NC(=O)c1ccc(Cl)c(Cl)c1` (centres undefined), the result in [1] and in [3] was inactive. In addition, the Potency result in test [2], in [10], in test [4], in test [5], in [6] and in test [8] was “inactive” throughout. Besides, the Potency entry in [9] is “inactive”.
Consider `OCCN1CCN(CC/C=C2/c3ccccc3Sc3ccc(C(F)(F)F)cc32)CC1`, for which the outcome in test [1] and in [3] was inactive. Also, the Potency result in test [2], in test [4] and in [9] was “inactive” throughout. In test [5], the Potency is 21.1 µM (active).
As for `CN(C)CCCN1c2ccccc2Sc2ccccc21`, the outcome in [1] and in test [3] was inactive. In addition, the Potency result in test [2], in test [4] and in [7] was “inactive” in each case.
In the case of `CN=C(NC#N)NCCSCc1nc[nH]c1C`, the outcome in [1] and in test [3] was inactive. For the same compound, the Potency result in test [2], in test [10], in [4], in [5], in test [6] and in test [8] was “inactive” throughout. In test [9], the Potency entry was “inactive”.
Take `O=C(CCCN1CCC(O)(c2cccc(C(F)(F)F)c2)CC1)c1ccc(F)cc1`: the result in test [1] and in test [3] was inactive. The Potency result in [2], in test [10], in [4], in test [8] and in test [9] was “inactive” each time.
Regarding `O=C(CCNNC(=O)c1ccncc1)NCc1ccccc1`, the outcome in test [1] and in test [3] was inactive. For the same compound, the Potency result in test [2], in [4], in test [5], in [6], in test [8] and in test [9] was “inactive” throughout.
In the case of `CCN(Cc1ccncc1)C(=O)C(CO)c1ccccc1` (centres undefined), the outcome in test [1] and in [3] was inactive. Further, the Potency result in test [2], in [10], in [4], in test [5], in test [6] and in test [8] was “inactive” in each case. In [9], the Potency entry is “inactive”.
For `C=CCc1ccccc1OCC(O)CNC(C)C` (centres undefined), the result in test [1] and in test [3] was inactive. The Potency entry in test [2], in test [4], in [5], in test [6], in test [7] and in [8] was “inactive” throughout. Moreover, the Potency entry in test [9] is “inactive”.
For the compound `CCCCNC(=O)NS(=O)(=O)c1ccc(C)cc1`, the outcome in test [1] and in test [3] was inactive. Moreover, the Potency result in test [2], in [4], in test [5], in test [6], in test [8] and in [9] was “inactive” in each case.
Regarding `CC[N+](C)(C)c1cccc(O)c1`, the outcome in [1] and in test [3] was inactive. Further, the Potency entry in test [2], in [4], in test [5], in [6], in test [7] and in test [8] was “inactive” in each case. In test [9], the Potency entry is “inactive”.
`CC(C)NCC(O)c1cc(O)cc(O)c1` (centres undefined): the result in [1] and in [3] was inactive. The Potency result in test [2], in test [10], in [4], in test [5], in test [6] and in test [8] was “inactive” in each case. In addition, the Potency entry in [9] was “inactive”.
`C(=C\c1ccccc1)/CN1CCN(C(c2ccccc2)c2ccccc2)CC1`: the result in test [1] and in test [3] was inactive. Besides, the Potency entry in [2], in [10] and in test [8] was “inactive” throughout.
In the case of `CCN(CC)CCCN(c1ccccc1)C1Cc2ccccc2C1`, the outcome in test [1] and in test [3] was inactive. For the same compound, the Potency entry in test [2], in [10], in test [4], in [8] and in test [9] was “inactive” throughout.
Regarding `O=c1[nH]c(=O)n([C@H]2C[C@H](O)[C@@H](CO)O2)cc1Br`, the result in test [1] and in test [3] was inactive. Further, the Potency entry in test [2], in test [4], in test [5], in test [6], in test [7] and in test [8] was “inactive” each time. In addition, the Potency result in test [9] is “inactive”.
For `CC(=O)OC(C)C[N+](C)(C)C` (centres undefined), the outcome in [1] and in [3] was inactive. Besides, the Potency result in test [2], in test [4], in test [5], in [6], in [8] and in [9] was “inactive” each time.
`C[C@]12CCC(=O)C=C1CC[C@@H]1[C@@H]2C(=O)C[C@@]2(C)[C@H]1CC[C@]2(O)C(=O)CO`: the result in [1] and in test [3] was inactive. Further, the Potency entry in [2], in [4], in test [5], in test [6], in test [7] and in test [8] was “inactive” each time. Moreover, the Potency entry in test [9] was “inactive”.

Source of the values: PubChem BioAssay (NCATS).
